PNC inhibitor: blocks assembly of the perinucleolar compartment. PC3M PTB-GFP, PNC prevalence imaging, 16 h; hits give low values. activity change (PNC), negative = inhibition, % at 10 µM. 140,000 compounds, 3.1% hits;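 active = readout at or below -70, meaning at least 70% loss of cells showing the perinucleolar compartment, a nuclear body marking cancer cells; inconclusive = readout between -30 and a set limit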;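 note: plate controls were DMSO wells for no effect and camptothecin positive control wells for full effect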
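Compounds are pinned in duplicate onto adhered PC3M cells stably expressing GFP-tagged PTB and incubated 16 h at 37 C. Cells are then fixed, nuclei stained with Hoechst, and PNC-positive cells counted.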
HTT ATP protect: protects HTT-Q103 PC12 cells, measured by ATP; PC12 HTT-Q103 induced, cytoprotection, ATP luminescence, 40 h; Potency, µM (series often up to 56.4 µM), for inactives: cytoprotection (ATP increase), usual class: activators; 230,000 compounds, 0.14% hits; AID 1471; note: potency is the fitted concentration of half-maximal effect; % of control where 0% means no effect; nearly all actives have a fitted effect of over 45% in size
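Huntington model: PC12 line, ecdysone-inducible HTTQ103 exon1–GFP, tebufenozide 100 nM. Test articles in a dose series. Endpoint luminescence from cellular ATP.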
ALDH1A1 block: inhibitors of human aldehyde dehydrogenase 1A1 | AID 1030 | 220,000 compounds, 7.3% hits | Potency, µM (series often up to 75.3 µM), for the others: at the top dose activity, negative = inhibition, most hits filed as inhibitors | P00352 | Purified ALDH1A1, NADH fluorescence, propionaldehyde substrate; active = well fitted inhibition curve with a large enough effect, not every such curve was filed as active; inconclusive = small, poorly fitted or top-dose-only effect, or another doubt; inactive = no such curve, though single readings can be large or run the other way;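 note: potency is the fitted concentration of half-maximal effect; plate controls were no enzyme wells and a reference inhibitor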
HTT aggregate: reduces HttQ103-GFP aggregates in PC12 cells; 220,000 compounds, 1.1% hits; Potency, µM (titrated, usually from 46.1 µM), without a hit: at the top dose activity change, negative = inhibition, actives largely listed as inhibitors; PC12 HttQ103-GFP aggregates, Acumen cytometry, 40 h; note: potency is the fitted concentration of half-maximal effect; % is set by controls: 0 for no effect and ±100 for the full control effect; nearly all actives have a fitted effect of over 60% in size
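Using laser scanning cytometry, GFP-positive aggregates were counted after lysis of PC12 cells induced with 100 nM tebufenozide to express HTT exon 1 Q103–GFP. Compounds were tested in titration.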
CBFb-RUNX1 inh: CBF-beta/RUNX1 interaction disruption. Potency, µM (series often up to 59.8 µM), without a hit: top-dose activity, negative = inhibition, usual class: inhibitors. Q01196+Q13951. AID 1477. AlphaScreen CBFb-His/RUNX1-biotin binding, biochemical. 230,000 tested, under 10 active; note: % of control where 0% means no effect
Target sequence (Q01196 whole entry, looked up): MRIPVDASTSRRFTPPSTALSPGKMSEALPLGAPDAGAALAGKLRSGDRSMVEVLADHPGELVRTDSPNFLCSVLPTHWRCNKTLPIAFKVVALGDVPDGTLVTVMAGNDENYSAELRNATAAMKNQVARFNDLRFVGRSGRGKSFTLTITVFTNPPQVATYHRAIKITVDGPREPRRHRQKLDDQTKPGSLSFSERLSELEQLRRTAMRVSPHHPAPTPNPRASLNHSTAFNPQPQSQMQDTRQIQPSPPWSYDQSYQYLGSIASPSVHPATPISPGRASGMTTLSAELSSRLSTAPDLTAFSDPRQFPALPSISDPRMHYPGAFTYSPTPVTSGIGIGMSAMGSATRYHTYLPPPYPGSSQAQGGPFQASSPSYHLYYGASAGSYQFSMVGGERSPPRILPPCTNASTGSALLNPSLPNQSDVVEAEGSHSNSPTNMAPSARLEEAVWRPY
Target sequence (Q13951 whole entry, looked up): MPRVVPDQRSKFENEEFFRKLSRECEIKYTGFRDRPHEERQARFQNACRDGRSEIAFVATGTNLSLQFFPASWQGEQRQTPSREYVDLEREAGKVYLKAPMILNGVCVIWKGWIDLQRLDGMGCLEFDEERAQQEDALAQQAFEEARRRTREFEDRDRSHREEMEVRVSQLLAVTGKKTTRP
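AlphaScreen binding: CBFb-His and RUNX1-biotin (30 nM each) preincubated 20 min, compound added for 15 min, then nickel and streptavidin beads for 90 min, all at room temperature. Disruption of the interaction by any mechanism counts as activity.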
HPGD block: inhibitors of human 15-hydroxyprostaglandin dehydrogenase (HPGD) | Potency, µM, without a hit: top-dose activity change, negative = inhibition, hits mostly inhibitors | P15428 | purified HPGD, NADH fluorescence kinetic, PGE2 substrate | 150,000 compounds, 4.3% hits; active = well fitted inhibition curve with a large enough effect, not every such curve was filed as active; inconclusive = small, poorly fitted or top-dose-only effect, or another doubt; inactive = no such curve, though single readings can be large or run the other way; note: potency is the fitted concentration of half-maximal effect; % is set by controls: 0 for no effect and ±100 for the full control effect
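NADH formation kinetics: reaction with 30 uM PGE2 and 1 mM NAD+ (final), 20 nM enzyme, Tris-HCl pH 8 with Tween 20, after 15 min compound preincubation at room temperature. Fluorescence change, last versus first of five reads.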
Starred values were filed as active, the others as inactive; ? = inconclusive; · = no result given; [ ] = remark or other dose. Rows were chosen to be rich in hits. Some 11% of all compounds tested hit in one or more screens of this group. Unless noted, calls come from the whole dose curve; as a rule, active = well fitted curve in the direction sought with a large enough effect; inconclusive = small, poorly fitted or top-dose-only effect, or another doubt; inactive = no such curve, though single readings can be large; an effect the other way counts as inactive or inconclusive.

SMILES	PNC inhibitor	HTT ATP protect	ALDH1A1 block	HTT aggregate	CBFb-RUNX1 inh	HPGD block
Cc1ccn2c(/C=N/OCc3ccc(F)cc3)c(-c3ccc(Cl)cc3)nc2c1	-18.7	-22.8%	22.4µM*	-22.4%	1.2%	·
CC(C)OCCCNc1ncc2c(n1)CC(c1cccs1)CC2=O (stereo not drawn)	·	27.2%[10 µM]	-0.6%	13.5%[9.22 µM]	10.1%	·
COc1ccc(N2C(=O)CC(N3CCN(C(=O)c4ccco4)CC3)C2=O)cc1 (stereo not drawn)	·	11.0%[10 µM]	?	6.8%[9.22 µM]	3.9%	·
Cc1ccc2ccccc2c1[N+](=O)[O-]	·	1.0%	-4.8%	·	7.4%[21.7 µM]	-8.6%
NC(=O)N1CCN(C(=O)c2ccco2)CC1	?	8.1%	20µM*	?	-3.0%	-13.8%
N#Cc1cc(C(=O)c2cc(Cl)ccc2O)cn(-c2ccccc2)c1=O	2.5	-19.0%[10 µM]	-4.8%	-23.3%	8.0%	-15.3%
Cc1cccc(CNc2ccnc(-c3ccc(N(C)C)cc3)n2)c1	·	-55.6%	?	·	·	?
O=C1c2ccccc2-n2c1nc1ccccc1c2=O	·	-168.0%	-9.6%	11.2µM*	2.6%	-5.3%
O=C1N/C(=C/c2ccc(N3CCCC3)cc2)C(=O)N1c1ccccc1	64.6	·	-9.4%	?	5.3%	-8.5%
O=Cc1cn(-c2ccccc2)nc1-c1ccncc1	·	·	2.51µM*	-6.1%	5.5%	·
Cc1ccc(S(=O)(=O)N(C)CC(=O)OCc2nnc(-c3ccccc3)o2)cc1	-6.9	-24.7%	?	?	12.3%	25.1µM*
Cc1ccccc1/C=C1\SC(=S)N(/N=C/c2cc([N+](=O)[O-])ccc2O)C1=O	·	-13.6%	0.398µM*	-9.3%	?	·
COc1ccc(-c2nc(CN(CC3CCC(=O)N3)C(C)C)c(C)o2)c(C)c1C (stereo not drawn)	·	-46.5%[10 µM]	4.0%	-32.7%[9.22 µM]	-2.9%	·
CCCCCCCCCCCCC[N+](C)(C)Cc1ccccc1	·	-324.2%	-13.2%	·	18.0%	-8.2%
CC(C)Cn1c(-c2ccc(Br)o2)n[nH]c1=S	-24.4	·	10µM*	2.5%	1.1%	-19.1%
COC(=O)c1cn(Cc2ccccn2)c(=O)c2ccccc12	·	-19.2%	1.7%	-21.9%	1.0%	·
Nc1cc(N)nc(SCC(=O)N2CCCCC2)n1	35.2	-2.2%	-4.5%	-12.4%	18.6%	28.2µM*
CCN1CCN(S(=O)(=O)c2cccc([N+](=O)[O-])c2)CC1	?	-3.1%[10 µM]	-4.9%	25.3%	8.9%	-8.3%
O=C(Nc1nnc(C(F)(F)F)s1)c1ccc(Br)s1	·	·	2.2%	5.62µM*	4.2%	·
O=C(COc1ccccc1)N1CCN=C1SCc1ccc(F)cc1	·	5.4%[10 µM]	·	-3.5%[9.22 µM]	11.5%	·
Cn1cccc1C(=O)N1CCC2(CCCN(Cc3ccncc3)C2)CC1	·	2.5%	?	·	·	-10.4%
N#Cc1nc(-c2ccco2)oc1N1CCN(c2cccc(Cl)c2)CC1	-82.1*	14.7%[10 µM]	?	5.6%	?	?
CCCC(c1nnnn1C1CCCC1)N1CCN(C(=O)c2ccco2)CC1 (stereo not drawn)	-21.3	-26.4%[10 µM]	?	-6.8%	5.7%	1.5%
COc1ccc(N2CCN(C(=O)CCc3ccc(S(=O)(=O)NCC(C)C)cc3)CC2)cc1	?	9.7%[10 µM]	12.6µM*	15.8%	1.6%	-2.3%
CCCCOC(=O)Nc1ccc(C(C)C)cc1	0.4	-7.0%[10 µM]	2.1%	5.1%	25.2%	12.6µM*
SMILES	PNC inhibitor	HTT ATP protect	ALDH1A1 block	HTT aggregate	CBFb-RUNX1 inh	HPGD block
COc1cccc(/C=C/C(=O)OCC(=O)NCC2CCCO2)c1OC (stereo not drawn)	62.3	-16.2%[10 µM]	6.8%	-4.5%	-2.2%	-16.8%
COc1ccc(-n2c(SCC#N)nnc2-c2ccc(NS(=O)(=O)c3ccc(C)cc3)cc2)cc1	?	-62.7%	?	-6.7%	-6.9%	14.1µM*
CCOC(=O)N1CCN(C(=O)CSc2nnc(C3COc4ccccc4O3)o2)CC1 (stereo not drawn)	16.0	-14.3%	31.6µM*	18.6%	0.3%	-15.7%
OCCCNCc1ccncc1	·	19.0%[10 µM]	-3.2%[13.5 µM]	·	·	-5.9%
CC(C)n1cc(/C=C2/SC(=O)N(CC(=O)N3CCCC3)C2=O)c2ccccc21	?	-18.1%	-5.4%	21.3%	-0.3%	-4.6%
Cc1c(C(=O)N2CCN(c3cccc(Cl)c3)CC2)cccc1[N+](=O)[O-]	·	·	?	·	-0.8%	·
COC(=O)c1ccc(C)c(NC(=O)c2ccc(Cn3cc([N+](=O)[O-])cn3)o2)c1	?	-14.4%[10 µM]	5.8%	?	-10.7%	-19.9%
NS(=O)(=O)c1cc(C(=O)OCC(=O)c2ccccc2)c(Cl)cc1Cl	·	-16.2%	15.8µM*	-19.5%	22.7%	·
Cc1ccc(-n2c(Cc3ccccc3)n[nH]c2=S)c(C)c1	·	-86.5%	4.8%	15.6%	1.3%	·
O=C(NCCc1ccccc1F)C1CCCN1S(=O)(=O)c1ccc2ccccc2c1 (stereo not drawn)	-9.9	-11.1%[1.9 µM]	2.4%	1.1%	12.7%	15.8µM*
COc1cccc([C@@H]2Oc3ccc(OC)cc3C(=O)[C@H]2OC(=O)N[C@H]2CCCc3ccccc32)c1	·	-40.6%	?	·	-9.5%	-28.3%
Cn1c(=O)cc(OCC(=O)N2CCC(N3CCCCC3)CC2)c2ccccc21	-1.7	-9.9%	3.7%	24.3%	2.4%	-1.7%
CCCOc1ccc(N)cc1N	-127.5*	-131.6%	5.62µM*	?	-16.2%	-14.1%
O=C(NC1CCCCC1)C(c1cc2c(cc1[N+](=O)[O-])OCO2)N1CCCCC1 (stereo not drawn)	36.5	·	28.2µM*	-6.1%	-3.8%	?
CCOC(=O)C1=C(C)NC(=O)NC1c1ccc2c(c1)OCCO2 (stereo not drawn)	-100.0*	0.7%	13.3%	-7.0%	10.2%	-2.8%
CCCCCn1c(CN(C)Cc2ccccc2)nc2c1c(=O)n(C)c(=O)n2C	?	-23.0%	10µM*	-9.8%	-11.6%	-7.7%
CCOC(=O)/C(=N/Nc1ccccc1)Sc1nnc(CCc2ccccc2)n1-c1ccccc1	-134.0*	?	-0.5%	4.6%	-19.9%	-22.3%
